# Screening results as filed in PubChem.
# A350 autofl: compounds fluorescent in Alexa 350 spectral region; Compound autofluorescence, 340/450 nm, Alexa 350 dye-equivalents; hits give high values; max dye-equivalent concentration, M; 59,000 tested, 11% active; AID 590; in the data active means max dye-equivalent concentration above about 10 nM; inconclusive means mostly about 1.1 nM to 9.6 nM
# 4MU fluor: compound fluoresces in the 4-MU spectral region | compound autofluorescence, 340/450 nm, 4-MU equivalents; hits give high values | max dye-equivalent concentration, M | AID 589 | 59,000 tested, 11% active; in the data active means max dye-equivalent concentration above about 10 nM; inconclusive means mostly about 1.1 nM to 9.6 nM
#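 Compounds in 100 mM Tris, pH 8.0, incubated 15 min at room temperature, then fluorescence read at 340 nm excitation/450 nm emission. Signal converted to 4-MU dye-equivalent concentration using an on-plate six-point 4-MU standard curve.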
# HSD17B inhib: blocks hydroxysteroid 17-beta dehydrogenase activity. Q99714. recombinant HSD17B10, NADH fluorescence kinetic. Potency, µM (series often up to 57.1 µM), for the others: at the top dose activity change, negative = inhibition, most hits filed as inhibitors. 75,000 tested, 7.6% active. AID 893;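 further: the protocol describes HADH2 (HSD17B10) and not the HSD17B4 of the title; potency means the concentration at half of the fitted maximal effect; on the % scale 0 is the no-effect control and ±100 the full control effect; nearly all actives have a fitted effect of over 70% in size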
#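 His-tagged E. coli-expressed HADH2 at 20 nM in 100 mM Tris-HCl pH 9.0 with 0.01 % Tween-20, preincubated 15 min with compound at room temperature. Reaction with 1 mM NAD+ and 90 uM beta-hydroxybutyryl coenzyme A; NADH fluorescence (360/450 nm) read kinetically over 4 min, last minus first point.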
# HADH2 inhib: inhibitors of human HADH2 dehydrogenase. Q99714. recombinant HADH2, NADH fluorescence, beta-hydroxybutyryl-CoA. Potency, µM (series often up to 57.1 µM), without a hit: at the highest dose activity change, negative = inhibition, hits mostly inhibitors. 73,000 tested, 3.4% active. AID 886; further: potency means the concentration at half of the fitted maximal effect; on the % scale 0 is the no-effect control and ±100 the full control effect; nearly all actives have a fitted effect of over 60% in size
# Target sequence (Q99714 whole entry, looked up, one chain of several): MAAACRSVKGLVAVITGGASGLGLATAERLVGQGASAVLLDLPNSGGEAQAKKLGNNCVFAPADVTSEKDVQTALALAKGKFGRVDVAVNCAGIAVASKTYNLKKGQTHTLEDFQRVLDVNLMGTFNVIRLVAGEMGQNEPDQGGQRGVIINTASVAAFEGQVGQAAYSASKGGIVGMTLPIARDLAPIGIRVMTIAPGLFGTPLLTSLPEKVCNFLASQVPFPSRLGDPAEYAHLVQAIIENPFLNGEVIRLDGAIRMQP
#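 Activity measured as NADH fluorescence gain (360/450 nm), taken as the change between first and last reads of a 4-min kinetic run. Conditions: pH 9.0 Tris buffer, 20 nM E. coli-expressed His-tagged enzyme, 1 mM NAD+, 90 uM beta-hydroxybutyryl-CoA; 15-min compound preincubation.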
# AID923: qHTS Assay for Allosteric/Competitive Inhibitors of Caspase-1: Spectroscopic Profiling in AFC Spectral Region. Potency, µM (highest dose often 57.5 µM), for inactives: top-dose fluorescence increase, hits mostly activators. compound fluorescence, AFC spectral region (405/520 nm). 75,000 tested, 1.1% active; further: potency means the concentration at half of the fitted maximal effect; 0% is about no effect
#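 Titrations up to 57 uM read every 20 sec for 3 min (405/520 nm) with 50 nM caspase 1 and 5 uM Ac-WEHD-AFC, pH 7.5 HEPES buffer. Fluorescence-vs-time intercept gave baseline, scaled against on-plate AFC standard.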
# CRE Fsk mod: CRE-bla signaling modulation under forskolin stimulation. AID 662. 71,000 tested, 2.5% active. Potency, µM (doses to about 38.2 µM), without a hit: at the top dose activity change, negative = inhibition, actives largely listed as activators. CHO CRE-bla reporter (cAMP response element driving beta-lactamase), forskolin EC10, beta-lactamase ratio; active means well fitted activation curve with a large enough effect in the signal ratio, with a control signal flat, not every such curve was filed as active; inconclusive means small, poorly fitted or top-dose-only effect, or effect the other way, or a change in a side signal; the % refers to the signal ratio; further: potency means the concentration at half of the fitted maximal effect; % of control where 0% means no effect
#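 Forskolin analogue NKH 477 at EC10 stimulated CRE-driven beta-lactamase in CHO cells alongside compound dilution series. Beta-lactamase was measured with CCF4, excitation 405 nm, emission ratio 460/530 nm.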
# * marks the source's active call; other numbers are inactive results; i = inactive; ? = inconclusive; · = no result given; ! = repeats disagree; [ ] = another dose, or the depositor's remark. This is a sample that favours compounds with a hit; in the whole collection about 14% have one here. Unless noted, the call rests on the fitted dose curve; in most records, active means well fitted curve in the direction sought with a large enough effect; inconclusive means small, poorly fitted or top-dose-only effect, or another doubt; inactive means no such curve, though single readings can be large; an effect the other way counts as inactive or inconclusive.
SMILES,A350 autofl,4MU fluor,HSD17B inhib,HADH2 inhib,AID923,CRE Fsk mod
COc1ccccc1-c1cc(NCc2ccccc2)ncn1,i,i,?,0.8%,2.9%,?
Cc1ccccc1-n1c(SC/C(O)=C(\C#N)c2nc3ccccc3[nH]2)nnc1-c1ccncc1,?,?,31.6µM*,-12.9%,7.1%,?
COC(=O)c1ccc(C2CC(=O)NC3=C2C(=O)CCC3)cc1 (centres undefined),1.02e-08M*,?,-23.5%,4.9%,-1.0%,-2.9%
S=C(Nc1ccc2c(c1)Cc1ccccc1-2)Nc1ccc2c(c1)Cc1ccccc1-2,i,i,-5.8%[11.4 µM],-2.4%[11.4 µM],-2.1%[11.5 µM],11.3%[7.6 µM]
COCC(=O)Oc1c(S(=O)(=O)c2ccc(C)cc2)c(C)nn1-c1ccccc1,i,i,3.6%,-11.3%,1.3%,-13.0%
COc1ccc(-c2csc(Cc3nnc4n3CCCCC4)n2)cc1OC,i,i,2.2%,6.8%,-0.1%,12.6µM*
O=C(O)C1Cc2c([nH]c3ccccc23)C(c2ccc3c(c2)OCO3)N1 (centres undefined),3.15e-08M*,2.63e-08M*,31.6µM*,-16.9%,9.3%,?
Nc1nc2c(c3c1c(=O)oc1ccccc13)CCCCC2,·,·,20µM*,33.2%[11.4 µM],12.3%,?
COc1ccc(-c2cc(OC)c3c(C)oc(C)c3c(=O)c2)cc1OC,i,i,-15.7%,-18.2%,6.1%,12.6µM*
Cc1ccc(C(C(=O)NC2CCCCC2)N(Cc2cccnc2)C(=O)C2COc3ccccc3O2)o1 (centres undefined),i,i,9.7%,1.6%,1.6%,-6.4%
Cc1ccc(Nc2nc(N3CCOCC3)c3ccccc3n2)cc1,8.59e-08M*,6.4e-08M*,?,-10.2%,1.3%,2.1%
Cc1nnc2sc(-c3ccc(NC(=O)c4ccc(-c5ccc(Cl)cc5Cl)o4)cc3)nn12,9.42e-08M*,8.91e-08M*,15.8µM*,23.3%,6.6%,-12.7%
CC1=C(C(=O)OC(C)C)C(c2cccs2)n2ncnc2N1 (centres undefined),·,·,3.9%,-12.6%,-1.4%,18.5%
CCN1CCCC1Cn1c(-c2ccccc2)nc2c(N3CCOCC3)nc(C)nc21 (centres undefined),·,·,25.1µM*,-13.1%,-1.0%,5.4%
CC(=O)O[C@H]1C[C@H]2CC[C@@H]3[C@H]4C[C@@H]([N+]5(C)CCCCC5)[C@@H](OC(C)=O)[C@]4(C)CC[C@@H]3[C@@]2(C)C[C@@H]1[N+]1(C)CCCCC1,·,·,4.1%,2.0%,-1.3%,-15.9%
COc1cc(-c2nc(-c3ccc(C)nc3OC)no2)cc(OC)c1OC,i,i,0.5%,2.9%,0.9%,-15.8%
CCCC[C@@H]1C[C@H]1C(NC(=O)c1ccccc1)c1ccc(-c2ccccc2)cc1 (some centres undefined),·,·,-0.3%,4.2%,-1.8%,1.3%
COC(=O)[C@@H]1C[C@@H]2CC[C@@H](O)C[C@@H]2N1Cc1ccc(C)s1,·,·,-8.3%,·,0.5%,·
COc1ccccc1CNc1ccnc(-c2ccccc2CN(C)C)n1,i,i,-6.8%,3.4%,5.3%,1.9%
CC1(C)CC[C@]2(C)CC[C@@]3(C)C(=CCC4[C@@]5(C)CCC(O)C(C)(C)C5CC[C@@]43C)C2C1 (some centres undefined),·,·,10.6%,·,-0.4%,·
CC(=O)c1cc2c(cc1NC(=O)Nc1cccc(Cl)c1)OCCO2,3.12e-08M*,2.43e-08M*,31.6µM*,32.9%,-3.9%,6.7%
Cc1cccc(C2Nc3ccccc3C(=O)N2CCc2ccccc2)n1 (centres undefined),·,·,31.6µM*,?,5.2%,-3.3%
CC(=O)N1CCN(C(=O)CCc2nc3sc4c(c3c(=O)[nH]2)CCCC4)CC1,2.22e-08M*,1.57e-08M*,?,9.7%,-0.6%,2.4%
CC[C@H]1CN(C)[C@H]2Cc3c([nH]c4ccccc34)C(=O)C[C@H]1[C@H]2C(=O)OC,?,?,-4.0%[11.4 µM],12.1%[11.4 µM],-1.4%[11.5 µM],-0.8%[7.6 µM]
COc1cc2c(cc1NC(=O)COC(=O)C1CC(=O)N(Cc3ccco3)C1)oc1ccccc12 (centres undefined),?,?,25.1µM*,?,2.0%,-24.7%
SMILES,A350 autofl,4MU fluor,HSD17B inhib,HADH2 inhib,AID923,CRE Fsk mod
N#Cc1nc(COc2ccc(Br)cc2)oc1N1CCN(Cc2ccccc2)CC1,i,i,·,·,·,·
O=C(O)/C=C\C=C/c1ccc2c(c1)OCO2,1.28e-08M*,1.44e-08M*,?,?,1.6%[11.5 µM],-3.7%[7.6 µM]
COC(=O)c1ccc(N2CCN(C)CC2)c(NC(=O)c2cc3ccccc3o2)c1,3.12e-08M*,3.33e-08M*,0.3%,-6.9%,-2.2%,0.0%
O=C(CSc1nc(-c2ccco2)cc(C(F)(F)F)n1)Nc1ccc(C(=O)N2CCCCC2)cc1,·,·,-17.9%,4.6%,1.5%,?
Cc1cc2cc3c(C)cc(=O)oc3c(C)c2o1,5.17e-08M*,3.83e-08M*,5.8%,6.1%[25.6 µM],-0.4%,23.2%[17.1 µM]
CCOC(=O)c1c(N)sc2c(O)c(Br)ccc12,·,·,-10.1%,-10.5%,0.2%,3.9%
O=S(=O)(c1ccc2ccccc2c1)N1CCCCC1,·,·,-6.7%,-0.5%,-1.4%,-7.0%
Cn1c(SCC(=O)N2CCCCC2)nnc1-c1ccc(S(=O)(=O)N2CCOCC2)cc1,i,i,25.1µM*,-8.9%,0.0%,-5.8%
Cc1nc(N2CCOCC2)c2nc(-c3ccccc3)n(CCN3CCOCC3)c2n1,·,·,25.1µM*,7.0%,-1.6%,5.8%
CCOC(=O)N/N=C1/C[C@@H](O)[C@@H](O)[C@@H]2[C@@H]3C(=O)N(Cc4ccccc4)C(=O)[C@H]3CC[C@@H]12,·,·,3.4%[11.4 µM],7.1%[11.4 µM],2.4%[11.5 µM],·
FC(F)(F)c1cc(NC(=S)N2c3ccccc3-n3cccc3[C@H]2c2cccnc2)cc(C(F)(F)F)c1,1.61e-07M*,1.64e-07M*,?,-7.0%[11.4 µM],19.6%[11.5 µM],?
Nc1nc(-c2ccco2)nn1C(=O)CCc1ccccc1,i,i,12.5%,-13.6%,-1.7%,-8.3%
O=C1c2ccccc2NC(c2ccccc2)N1c1ccc(O)cc1 (centres undefined),·,·,-20.5%,18.8%,0.7%,-5.8%
CCCn1c(-c2ccc(F)cc2)nc2c(N3CCN(CCn4ccnc4)CC3)nc(C)nc21,·,·,?,10.0%,-2.0%,?
O=C(O)/C=C/C=C/c1ccccc1,·,·,-1.8%,·,-2.4%,·
CCOC(=O)c1c(NC(=O)c2csc(C)c2)sc(C(C)=O)c1C,3.1e-08M*,2.74e-08M*,182.8%,34.8%,20.4%,?
CC(=O)NS(=O)(=O)c1ccc(N)cc1,2.65e-08M*!,2.26e-08M*!,2.1%,-0.4%,-5.1%,-11.3%
CC(C)(C)C(=O)Nc1ccc(-c2cn3ccsc3n2)cc1,6.3e-08M*,4.47e-08M*,4.3%,10.3%,0.2%,13.5%
CN1CCN(C(=O)c2ccc(S(=O)(=O)c3ccc(Br)cc3)cc2)CC1,1.06e-08M*,?,11.3%,1.3%,2.1%,-4.4%
